# Compounds without any hit were thinned out: in the full panel of roughly 83,000, 20% have a hit.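 Cell lines were cultured in 96-well plates, exposed to a single compound concentration, and assessed for percent growth 48 hours later.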 Calls of active or inactive are those of the source.
# Tested on: HOP-62 NSCLC
# Assay: NCI-60 one-dose screen, 48 h (100 = growth as untreated, 0 = no growth, -100 = all killed)
# Settings: 10 µM unless noted
# Protocol: Growth inhibition of the HOP-62 human Non-Small Cell Lung tumor cell line is measured as a screen for anti-cancer activity. Cells are grown in 96 well plates and exposed to the test compound for 48 hours. Compounds are tested at a single concentration, which is 10^-5 M for most compounds. The reported endpoint is percent growth (GI% or GIPRCNT), where numbers from 0 - 100% represent growth inhibition, and numbers from -100% - 0 represent cell death. For example, a value of 40 represents 60% growth inhibition. A value of 0 means no net growth occurred over the course of the experiment. A value of -40 indicates 40% of cells at the beginning of the experiment died by the end of the experiment. A value of -100 means all cells are dead at the end of the experiment.
# NCI-60 Human Tumor Cell Lines Screen was performed using the standard one-dose NCI protocol, which is described in more detail at https://dtp.cancer.gov/discovery_development/nci-60/default.htm.
# Compounds with GIPRCNT values below 10 were considered active. Activity score was based on GIPRCNT using the following formula: […]
# Score is 0 for GIPRCNT values of 100 or above, 50 for GIPRCNT values of 0, and 100 for GIPRCNT values of -100.
row,SMILES,growth
1,CCCOC(=O)N[C@H]1CCc2c(Br)c(OC)c(OC)c(OC)c2-c2ccc(SC)c(=O)cc21,41.1% (inactive)
2,c1cnc2[nH]cc(-c3csc(-c4cn(CCCCN5CCCCC5)c5ccccc45)n3)c2c1,82.4% (inactive)
3,CC(=O)O[C@H](C[C@H](C(C)C)N(C)C(=O)[C@@H](NC(=O)[C@H]1CCCCN1C)C(C)(C)C)c1nc(C(=O)N[C@@H](Cc2ccccc2)C[C@H](C)C(=O)O)cs1,19.7% (inactive)
4,O=[N+]([O-])CC(c1ccccc1Cl)c1c(-c2ccccc2)[nH]c2ccccc12 (stereo not given),30.3% (inactive)
5,CCOC(=O)CCC(NC(=O)C(Cc1ccc(N(CCCl)CCCl)cc1)NC=O)C(=O)OCC (stereo not given),113% (inactive)
6,COc1ccc(/C(C)=C(\c2ccc(OCCN3CCOCC3)cc2)c2ccc(OC(=O)Cc3ccccc3)cc2)cc1,108% (inactive)
7,c1cc2c(c3c1CCNC3)OCO2,96.6% (inactive)
8,CCCCCCCCOC(=O)CCN1CC1,124% (inactive)
9,C/C=C(\C)C(=O)O[C@@H]1C(O)[C@H]2OC(COC(=O)CCC(=O)CCCCCC[C@H](CCCCC)O[C@@H]3OC(C)[C@H](OC(C)=O)C(O)[C@H]3O2)[C@H]1OC(=O)/C=C/c1ccccc1 (stereo not given in full),-2.42% (active)
10,Cc1ccc2c(C(C[N+](=O)[O-])c3cccs3)c(-c3ccccc3)[nH]c2c1 (stereo not given),26.2% (inactive)
11,O=C([O][Hg][CH2]C1COCC([CH2][Hg][O]C(=O)c2ccccc2)O1)c1ccccc1 (stereo not given),127% (inactive)
12,COc1ccc(N(CC(=O)NCCC[Te]c2ccccc2)C(=O)CNC(=O)OC(C)(C)C)cc1,1.88% (active)
13,COC(=O)[C@@H](C)C[C@H](Cc1ccccc1)NC(=O)c1csc([C@@H](C[C@H](C(C)C)N(C)C(=O)[C@@H](NC(=O)C23CC(NC(C)=O)(C2)C3)C2CC2)OC(C)=O)n1,67.9% (inactive)
14,Cc1cc(C)c(CBr)c(C)c1,104% (inactive)
15,C[C@]12CC[C@H]3[C@@H](CC[C@]4(O)C[C@@H](O[C@@H]5O[C@H](CO)[C@@H](O[C@@H]6OC[C@@H](O)[C@H](O)[C@H]6O)[C@H](O)[C@H]5O)CC[C@]34C=O)[C@@]1(O)CC[C@@H]2C1=CC(=O)OC1,-68.4% (active)
16,COC(=O)[C@]12CCC(C)(C)C[C@H]1[C@H]1C(=O)C[C@@H]3[C@@]4(C)C[C@@]5(CC(C)(C)[C@@H]4CC[C@@]3(C)[C@]1(C)CC2)OO[C@@](C)(C(F)(F)F)O5,100% (inactive)
17,CCc1ccccc1[C@@H]1C[C@]2(C)CCO[C@@H]2OO1,98.2% (inactive)
18,COC(=O)[C@H](Cc1ccccc1)NC(=O)c1csc([C@@H](C[C@H](C(C)C)N(C)C(=O)[C@@H](NC(=O)[C@H]2CCCN2C)C2CC2)OC(C)=O)n1,34.9% (inactive)
19,C[C@]12CCc3sc(-c4ccccc4O)nc3C1=CC[C@@H]1[C@@H]2CC[C@]2(C)C(=O)CC[C@@H]12,98.9% (inactive)
20,COc1ccc2c(c1)c(-c1nc(-c3c[nH]c4ncccc34)cs1)cn2CCCCN1CCCCC1,-75.5% (active)

row,SMILES,growth
1,O=C(Nc1ccncc1F)c1cn(CC2CC2)c2ccccc12,108% (inactive)
2,COc1ccc(C(=O)c2cc(OC)c(OC)c(OC)c2)cc1OC(C)=O,25.2% (inactive)
3,CC[C@H](C)[C@@H]1OC(=O)C(C)(C)[C@H](O)[C@H](Cc2ccccc2)OC(=O)[C@H](C(C)C)OC(=O)[C@@H](NC(=O)c2cccc(NC=O)c2O)[C@@H](C)OC1=O,45% (inactive)
4,Fc1ccc2c(c1)c(-c1nc(-c3c[nH]c4ncccc34)cs1)cn2CCN1CCOCC1,39.3% (inactive)
5,COc1ccc(NC([Se])=NC23CC4CC(CC(C4)C2)C3)cc1,-0.819% (active)
6,COc1ccc(/C=C\c2cc(OC)c(OC)c(OC)c2)cc1OCC(=O)Nc1nc2ccc(C(F)(F)F)cc2s1,45.4% (inactive)
7,Cc1cc(N(CCCl)CCCl)ccc1C=Nc1ccc(-c2csc(Cc3ccccc3)n2)cc1,65.1% (inactive)
8,COc1cc2c(cc1OCCCCn1c(-c3cccs3)nc3ccccc31)N=C[C@@H]1CCCN1C2=O,17.7% (inactive)
9,O=C(CC1(O)C(=O)N(Cc2ccccc2)c2ccc(F)cc21)c1ccc(C(=O)NCC2CCC3(CC2)OOC2(CCCCC2)OO3)cc1 (stereo not given),-56.6% (active)
10,CN1CC(=O)N(O)C1(C)c1cccnc1 (stereo not given),95.6% (inactive)
11,NC(=O)CNc1ccc([As]=[As]c2ccc(NCC(N)=O)cc2)cc1 (stereo not given),94% (inactive)
12,CCn1c2ccccc2c2cc(C(=O)c3cccc4c3CCCN4)ccc21,95.7% (inactive)
13,COP(=S)(N1CC1)N1CC1,94.1% (inactive)
14,Clc1cccc(Cl)c1Cl,99% (inactive)
15,CNC(=O)Oc1ccc(N(C)C)cc1C(C)C,99.5% (inactive)
16,C=CCn1cc(C=C2C(=O)N(C)C(=O)N(C)C2=O)c2ccccc21,97% (inactive)
17,CCCC[C@H](NC(=O)[C@H]1CCCN1C)C(=O)N(C)[C@H](C[C@@H](OC(C)=O)c1nc(C(=O)N[C@@H](Cc2ccccc2)C[C@H](C)C(=O)OCC)cs1)C(C)C,21.8% (inactive)
18,CC(=O)OCC1O[C@@H]([S-])C(OC(C)=O)[C@H](OC(C)=O)[C@@H]1OC(C)=O.[Au+].c1ccc(CN2[CH-]N(Cc3ccccc3)C(c3ccccc3)=C2c2ccccc2)cc1,92.8% (inactive)
19,Fc1ccc2c(c1)c(-c1nc(-c3c[nH]c4ncccc34)cs1)cn2CCCCN1CCCCC1,-89.5% (active)
20,COC(=O)[C@@H](C)C[C@H](Cc1ccccc1)NC(=O)c1csc([C@@H](C[C@H](C(C)C)N(C)C(=O)[C@@H](NC(=O)[C@H]2CCCCN2C)C(C)C)OC(C)=O)n1,0.881% (active)

# Reference: PubChem BioAssay (NCI)
